# Data as given in PubChem BioAssay (NCATS).
# This is one part of the list. Results filed as inconclusive are left out. The source made the active and inactive calls. Calls come from the whole dose curve; as a rule, active = well fitted inhibition curve with a large enough effect; inconclusive = small, poorly fitted or top-dose-only effect; inactive = flat fitted curve, though single readings scatter.
# Assay: qHTS Assay for Inhibitors of Fructose-1,6-bisphosphate Aldolase from Giardia Lamblia: Coupling assay counterscreen confirmation (AID 2795); note: nearly all actives have a fitted effect of over 55% in size
# Settings: GAPDH coupling enzyme counterscreen, biochemical; series mostly up to 57.5 µM
# From the text: NIH Chemical Genomics Center [NCGC]
# NIH Molecular Libraries Probe Production centers Network [MLPCN]
# Assay Provider: Osnat Herzberg, University of Maryland
# The objective of this project is to obtain compounds that inhibit Giardia lamblia growth. G. lamblia is a human pathogen which afflicts impoverished nations; it is the most common cause of outbreaks of diarrhea in the United States. During the course of our study of potential drug targets in Giardia, we have identified the Class II (Zn2+ functions in electrophilic catalysis) fructose-1,6-bisphosphate aldolase (FBPA) as an excellent candidate for drug targeting. FBPA is a key glycolytic pathway enzyme, essential for G. lamblia survival. The human FBPA belongs to the Class I aldolases, which have a different substrate binding site structure and a radically different catalytic mechanism (employing a lysine-Schiff base intermediate). Therefore, affinity-based or mechanism-based inhibitors of the Giardia FBPA are expected not to interfere with the catalytic function of the human FBPA.
# A glyceraldehyde-3-phosphate dehydrogenase/triose phosphate isomerase/NAD/arsenate coupled assay was adapted to the 1536-well HTP format for use in the primary screen. This was done by coupling it to a diaphorase/resazurin/resorufin reaction that can be monitored by fluorescence (excitation, 544 nm; emission, 590 nm). Compounds identified in this screen will be further evaluated by coupling the glycerol-3-phosphate/triose phosphate isomerase/NADH assay to a phenazine methosulfate/tetranitroblue tetrazolium color reaction. False positives due to the dehydrogenases and diaphorase inhibition will be eliminated, and selectivity assay will triage inhibitors of mammalian triose phosphate isomerase and the Class I FBPA. G. lamblia FBPA inhibitors identified by the in vitro analyses will be examined for growth inhibition of Giardia trophozoites, and for cytotoxicity in human cells.
# This assay specifically addresses whether activity observed in the primary screen (AID 2451) is related to inhibition of the coupling assay used, as opposed to inhibition of aldolase. Actives in this assay are considered inconclusive for activity against aldolase. Hits from the primary screen was run in this assay to confirm their inactivity against the coupling assay.
# Step,Parameter,Value,Description
# 1,Coupling enzyme reagent,2 uL,glyceraldehyde-3-phosphate
# 2,Compound,23 nL,3.68 nM-57.5 uM final concentration
# 3,Time,10 min,RT Incubation
# 4,Substrate/detection Reagent,2 uL,Substrate + enzyme coupling system + AmpLite Red kit
# 5,Time,20 min,RT Incubation
# 6,Detector,525 nm/598 nm (Fluorescence),ViewLux Fluorescence Read (Read 1)
# 1,Medium-binding black solid-bottom Kalypsys plates. FRD or Kalypsys dispenser.
# 2,Compound Library (10 mM ,1:5 dilution). Pin-transferred for a [final] range of 3.68 nM-57.5 uM.
# 4,FRD or Kalypsys dispenser, 2 uL of reaction mixture. Bottle kept at 4C and covered in foil to protect from light.
# 6,ViewLux Protocol 1194; Excitation filter wheel A (525/20 Pol; BODIPY TMR FP), Emission filter wheel B (598/25 S; BODIPY TMR FP S).
# Keywords: Fructose-bisphosphate aldolase, FBPA , Giardia lamblia , Giardia, HTS, Inhibitors
row,SMILES,outcome
1,Cc1nc2ccc(NC(=S)N3CCC(C)CC3)cc2nc1C,inactive
2,Cc1cnc(NC(=O)c2ccccn2)s1,inactive
3,O=C(NC(=S)Nc1ncccn1)c1ccccc1Br,inactive
4,C/C(=N\NC(N)=S)c1cccnc1,inactive
5,O=C1CCCN1CCCNC(=S)Nc1ccc(F)c(Cl)c1,inactive
6,O=C(Nc1nnc(-c2ccco2)o1)c1ccc(S(=O)(=O)N2CCOCC2)cc1,inactive
7,COc1cc(CN2CCN(Cc3ccc(C)cc3)CC2)c([N+](=O)[O-])cc1OC,inactive
8,Cc1csc(NC(=O)CN2CCCCCC2)n1,inactive
9,COc1ccc(C(=O)NC(=S)N2CCCCC2c2cccnc2)cc1OC (stereo not given),inactive
10,Cc1nc(N2CCOCC2)sc1C(=O)NN,inactive
11,Cc1cc(C)nc(N/N=C/c2ccc([N+](=O)[O-])o2)n1,inactive
12,COCCN(C(=S)Nc1ccccc1OC)C1CCN(C(C)C)CC1,inactive
13,Oc1ccc2ccccc2c1N=Nc1nccs1,inactive
14,CN1CCN(CCCCOc2ccccc2-c2ccccc2)CC1,inactive
15,COc1ccc(Cl)cc1C(=O)NNC(=O)c1nc2nc(C)cc(C)n2n1,inactive
16,Cn1nnc(NC(=S)NC(=O)c2ccccc2)n1,inactive
17,CC1CCCN(S(=O)(=O)c2ccc(C(=O)Nc3nnc(-c4ccncc4)o3)cc2)C1 (stereo not given),inactive
18,COC(=O)CC1=NN(c2nc(C)cc(C)n2)C(=O)C1,inactive
19,COc1ccc(OC)c(Nc2nc(-c3ccc(O)c(O)c3)cs2)c1,inactive
20,O=C(CN1CCN(Cc2ccccc2)CC1)Nc1ccc(F)c(F)c1,inactive

row,SMILES,outcome
1,CCN1CCc2c(C#N)c(NCc3ccccc3)nc(NCCO)c2C1,inactive
2,CCN(CC(=O)NC(=O)NCc1ccccc1)Cc1nc2ccccc2c(=O)[nH]1,inactive
3,CN(C)CCOc1ccc(Cl)cc1C(C)(C)C,inactive
4,O=c1nc(N/N=C/c2ccco2)cn[nH]1,inactive
5,CN1C(=O)/C(=C\c2ccc(-c3ccccc3)o2)SC1=S,inactive
6,O=C(CN1C(=O)COc2ccccc21)Nc1ccc(F)cc1,inactive
7,CNC(=S)N/N=C/c1ccc(N2CCOCC2)s1,inactive
8,Cc1nnc(SCC2=C(C(=O)O)N3C(=O)C(NC(=O)Cn4nc(C)c(Cl)c4C)C3SC2)s1 (stereo not given),inactive
9,COc1ccc(N=Nc2c(-c3ccc(OC)cc3)[nH]oc2=O)cc1,inactive
10,C=CCNC(=S)/N=c1/ccccn1Cc1ccccc1,inactive
11,Cc1cccc(-c2nnc(SCC(=O)O)n2Cc2ccccc2)c1,inactive
12,Cc1cc(C)n(-c2ccc(Cl)c(C(=O)O)n2)n1,inactive
13,Cc1cc(C)c2c(=O)[nH]c(SCC(=O)Nc3ccc(Br)cc3)nc2n1,inactive
14,Clc1cccc(CN2COc3c(cc(Cl)c4cccnc34)C2)c1,inactive
15,Cn1c(=O)[nH]c(=O)c2c1[nH]c(=S)n2Cc1ccccc1,inactive
16,COc1ccc(CN2CCN(Cc3ccc(OC)c(OC)c3OC)CC2)cc1,inactive
17,Cc1ccc(S(=O)(=O)NNC(=S)NC(C)(C)C)cc1,inactive
18,C=C(C)CNC(=S)N/N=C/c1ccccc1OCC(=O)O,inactive
19,CC(C)(c1ccccc1)c1ccc(OCCN2CCCC2)cc1,inactive
20,O=C(N/N=C/c1ccccn1)c1cccnc1,inactive
